Sampled rows, rich in hits. Any-hit rate of the full collection: about 11%.
ALDH1A1 block: blocks purified human ALDH1A1 activity; P00352; Purified ALDH1A1, NADH fluorescence, propionaldehyde substrate; Potency, µM (top dose mostly 75.3 µM), for the others: top-dose activity, negative = inhibition, actives largely listed as inhibitors; hit rate 7.3% among 220,000;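 note: potency is the fitted concentration of half-maximal effect; plate controls were no enzyme wells and a reference inhibitor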
Target sequence (P00352 whole entry, looked up): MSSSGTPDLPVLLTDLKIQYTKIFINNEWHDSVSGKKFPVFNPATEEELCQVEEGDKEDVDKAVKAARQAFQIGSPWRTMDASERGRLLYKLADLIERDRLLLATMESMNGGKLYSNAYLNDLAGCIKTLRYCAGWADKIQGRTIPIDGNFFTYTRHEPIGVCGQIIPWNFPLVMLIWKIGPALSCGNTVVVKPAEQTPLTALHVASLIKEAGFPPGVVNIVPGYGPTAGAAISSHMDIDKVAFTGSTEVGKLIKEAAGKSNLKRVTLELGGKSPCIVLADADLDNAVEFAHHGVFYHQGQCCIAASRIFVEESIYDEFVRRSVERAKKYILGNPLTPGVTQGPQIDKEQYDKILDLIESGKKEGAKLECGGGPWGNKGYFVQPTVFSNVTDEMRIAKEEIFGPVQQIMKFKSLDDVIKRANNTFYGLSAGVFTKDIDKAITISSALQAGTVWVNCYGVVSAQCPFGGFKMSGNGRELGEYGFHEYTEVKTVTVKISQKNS
PNC inhibitor: blocks assembly of the perinucleolar compartment; PC3M PTB-GFP, PNC prevalence imaging, 16 h; hits give low values; activity change (PNC), negative = inhibition, % at 10 µM; hit rate 3.1% among 140,000;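 active = readout at or below -70, meaning at least 70% loss of cells showing the perinucleolar compartment, a nuclear body marking cancer cells; inconclusive = readout between -30 and a set limit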;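 note: plate controls were DMSO wells for no effect and camptothecin positive control wells for full effect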
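PC3M cells stably expressing PTB-GFP, 750–1000 cells/well, treated 16 h at 37 °C with compound (23 nl of library stock), in duplicate. After paraformaldehyde fixation and Hoechst stain, imaged at 20x; PNC prevalence scored by image analysis.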
HPGD inh: blocks human HPGD enzyme activity; P15428; purified HPGD, NADH fluorescence kinetic, PGE2 substrate; Potency, µM, for the others: at the highest dose activity change, negative = inhibition, usual class: inhibitors; hit rate 4.3% among 150,000; AID 894; note: potency is the fitted concentration of half-maximal effect
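20 nM HPGD preincubated 15 min at room temperature with compound in 50 mM Tris-HCl pH 8, 0.01% Tween 20. Started with 1 mM NAD+ and 30 uM prostaglandin E2; NADH fluorescence (360/450 nm) read 5 times over 30-s intervals, last minus first.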
Active calls of the source: *; i = inactive; ? = inconclusive; . = no result shown; ! = a repeat was not active; [ ] = dose if it differs, or a comment. Unless noted, calls come from the whole dose curve; as a rule, active = well fitted inhibition curve with a large enough effect (not every such curve was filed as active); inconclusive = small, poorly fitted or top-dose-only effect, or another doubt; inactive = no such curve, though single readings can be large or run the other way. Unless noted, % is set by controls: 0 for no effect and ±100 for the full control effect.

SMILES	ALDH1A1 block	PNC inhibitor	HPGD inh
CCC[C@@H]1CC2=CC(=O)CC[C@]2(C)[C@@H]2CC[C@@]3(C)[C@H](CC[C@]3(O)CCC(=O)O)[C@H]12	6.5%	.	10.8%
COc1ccc(/C=N/N=C(/N)N[N+](=O)[O-])c(OC)c1	-1.1%	?	-28.7%
CC(C)(C)c1ccccc1O	31.6µM*	.	-6.1%
CCC1(CC)C(=O)NC(=O)NC1=O	0.8%	.	-6.0%
Cc1cccc(N)c1C	-5.0%	.	-11.4%
Cc1ccc(S(=O)ON2CCC(C(=O)O)(c3ccccc3)CC2)cc1 (configuration not stated)	15.0%[13.5 µM]	.	-9.4%
O=C(CN1CCCCC1)c1ccc(OC(F)F)cc1	?	-19.9	-3.5%
NC(=O)c1sc2nc3c(c(-c4cccs4)c2c1N)CCCC3	?	20.4	?
CC1=C(C(=O)OC(C)C)[C@]2(C(=O)N(CC(N)=O)c3ccccc32)C(C#N)=C(N)O1	13.4%	-100.0*	-8.0%
O=C(CN1CCCCC1)c1ccccc1Cl	12.6µM*	44.8	-18.1%
CC(C)C[C@H](NC(=O)[C@H](Cc1ccccc1)NC(=O)CNC(=O)[C@@H](NC(=O)[C@@H](N)Cc1ccc(O)cc1)[C@H](C)O)C(=O)N[C@H](C(=O)O)[C@H](C)O	10.8%	.	.
COc1cccc(CN2CCCCC2c2cccnc2)c1 (configuration not stated)	31.6µM*	-83.4*	-16.0%
CC12NC(Cc3ccccc31)c1ccccc12 (configuration not stated)	6.8%	.	-6.0%
Cc1cccc(C)c1N	-4.6%	.	-2.7%
CN1C2CCC1CC(C(=O)OC(CO)c1ccccc1)C2 (configuration not stated)	13.5%	.	-3.5%
N#CS.N=C=S.N=C=S.[Cu].[NH2-].[NH2-].[NH2-].[NH2-].c1ccc2ncccc2c1	3.55µM*	.	-3.2%
O=C(OC1Cc2c(O)cc(O)cc2OC1c1cc(O)c(O)c(O)c1)c1cc(O)c(O)c(O)c1 (configuration not stated)	?	.	14.1µM*
CCOC(=O)CN1C(=O)C2(C(C#N)=C(N)Oc3ccccc32)C(C(=O)OC)=C1C (configuration not stated)	7.94µM*	?	-3.3%
O=C(O)CCn1cc(C=C2C(=O)NC(=O)NC2=O)c(-c2ccc(Br)cc2)n1	-3.9%	-8.1	28.2µM*
CCCN[C@@H]1CCc2c(OC)cccc2[C@@H]1C	-0.8%	.	-4.2%
CC12CN3CC(C)(CN(C1)C3c1cccs1)C2O (configuration not stated)	2.6%	-106.5*	-13.1%
COc1cc(/C=C2\C(=O)NC(=O)N(CCc3ccc(F)cc3)C2=O)ccc1O	12.6µM*	21.8	12.6µM*
O=C(C[N+]12CCC(CC1)C(CO)C2)c1ccc([N+](=O)[O-])cc1 (configuration not stated)	-11.4%	.	.
Nc1c2c(nc3sc4c(c13)CCCCC4)CCCC2	?	-113.0*	-17.1%
COc1cc(CC(=O)OCC2=C[C@H]3[C@@H]4C(C)(C)[C@]4(OC(C)=O)[C@H](OC(=O)Cc4ccccc4)[C@@H](C)[C@]3(O)[C@@H]3C=C(C)C(=O)[C@@]3(O)C2)ccc1O	8.2%	.	-17.7%
SMILES	ALDH1A1 block	PNC inhibitor	HPGD inh
CCOC(=O)C1=C(C)OC(N)=C(C#N)C12C(=O)Nc1ccc(C)cc12 (configuration not stated)	4.5%	41.5	-8.9%
CC(C)CN1CC[C@@]2(CCCN(C(=O)c3ccncc3)C2)C1	-5.1%	.	-9.2%
CN1C(=O)C(=Cc2cc([N+](=O)[O-])ccc2N2CCCCC2)C(=O)N(C)C1=O	1.4%	.	.
CC1=CC(=O)c2c(O)cccc2C1=O	15.8µM*	.	25.1µM*!
O=C1/C(=C/c2cccnc2)SC(=NCc2ccccc2)N1Cc1ccccc1	0.562µM*	.	.
CC/C(=N\Nc1cccc2ccccc12)c1c(O)[nH]c(=O)[nH]c1=O	14.1µM*	2.4	?
CCC(=NCc1ccco1)c1c(O)[nH]c(=O)[nH]c1=O	3.6%	35.8	-1.2%
N/C(=N\N=C/c1ccc(-c2ccc(O)c(C(=O)O)c2)o1)N[N+](=O)[O-]	?	-24.5	7.08µM*
CC[C@@H]1CN2CCc3cc(OC)c(OC)cc3[C@H]2C[C@@H]1C[C@@H]1NCCc2cc(O)c(OC)cc21	0.1%[20.9 µM]	.	-7.6%
Cc1ccsc1C(=O)C1CCCN(Cc2ccccc2O)C1 (configuration not stated)	-1.8%	.	.
COc1ccc2nc(NC(=O)CCNS(=O)(=O)c3ccc4c(c3)oc(=O)n4C)sc2c1	5.2%	28.8	-2.1%
O=C(O)CBr	-13.2%	.	-3.4%
CC(C)C[C@H](NC(=O)[C@H](Cc1ccccc1)NC(=O)CNC(=O)[C@H](CS)N(C(=O)[C@@H](N)Cc1ccc(O)cc1)C(C)(C)C)C(=O)N([C@H](C(=O)O)[C@H](C)O)C(C)(C)C	-5.4%	.	.
C=CCN1CC[C@@]23c4c5ccc(O)c4O[C@H]2/C(=N\N=C2/CC[C@@]4(O)[C@H]6Cc7ccc(O)c8c7[C@@]4(CCN6CC=C)[C@@H]2O8)CC[C@]3(O)[C@@H]1C5	-3.7%	.	6.7%
c1cnc(N2CCCC3(CCNCC3)C2)nc1	?	.	-16.8%
CCN1CCN(Cc2cc(C(C)(C)C)c(O)c(C(C)(C)C)c2)CC1	28.2µM*	-11.3	3.5%
Cc1ccc(/C=C2/C(=O)NC(=O)N(C)C2=O)cc1	0.3%	-26.3	-29.4%
[O-]/[N+](=N\O)c1ccccc1	10µM*	.	12.6µM*
O=C(CNC(=O)c1cccs1)OCC(=O)c1ccc([N+](=O)[O-])cc1	0.316µM*	.	.
C=C(C)C1Cc2c(ccc3c(=O)c4c(oc23)COc2cc(OC)c(OC)cc2-4)O1 (configuration not stated)	10.6%	.	-8.9%
Ic1ccccc1CNC1C2CCN(CC2)C1C(c1ccccc1)c1ccccc1 (configuration not stated)	6.2%	.	-7.0%
Cc1ccc(NP(=O)(Nc2ccc(C)cc2)Oc2ccccc2)cc1	1.4%	.	.
C=CCN1C(=O)/C(=C/c2cc(C)n(-c3ccccn3)c2C)C(=O)NC1=S	?	-16.9	12.6µM*
CCCCOCC1CO1 (configuration not stated)	-3.8%	.	-9.0%
CC[C@@]1(O)C(=O)OCc2c1cc1n(c2=O)Cc2cc3cc(O)ccc3nc2-1	-8.7%	.	-22.9%
CN1CCCC2(CCN(C(=O)c3ccco3)CC2)C1	0.2%	.	-2.0%
O=C1CN=C(c2ccccc2)c2cc([N+](=O)[O-])ccc2N1	1.1%	.	25.1µM*

Compound activity deposited in PubChem BioAssay by National Center for Advancing Translational Sciences (NCATS).
